Numbering of substitutions follows the chain as printed. The full ranking holds about 24,000 sequences; the median of “enrichment r” is about 0.99, and the highest 2% start at about 3.7. The entries come from a sample that favours the highest values as a whole.
B1: chr15:85259290:85259291:-_ENSG00000140612_ENST00000559729|hu_mus|FALSE|FALSE (ssRNA)
RNA: GGGAGUUCUACAGUCCGACGAUCAUUUAGGACUUGGUAGUACAGCUGCCUCUUGUUCAUCCGCCGCACAUCGUCUAGAAAGUCUAGAGACAGCAUGGUGAGAUGGAGAGCGCGACAACUAGCAGCCAAGAGGGCGCGAUAGAACAACAGAGGAUUGAGCAUCA
B2: chr2:125083379:125083380:+_ENSMUSG00000027203_ENSMUST00000082122|mus_mus|FALSE|FALSE (ssRNA)
RNA: GGGAGUUCUACAGUCCGACGAUCUUAAAAAAAAUUACAAAUGAUACAGCAAUUAUGAUCAAAAACAGUUUUUGGAAGGCUAUAAUUUAAAUAAUACAACAACAACAAAAAAUCUAACUGUACCCUGGGUUUUACCAAGUCUGCCAACAGAGGAUUGAGCAUCA
B3: chr8:13019523:13019524:+_ENSMUSG00000031442_ENSMUST00000123811|mus_mus|FALSE|FALSE (ssRNA)
RNA: GGGAGUUCUACAGUCCGACGAUCUUAAAGUUUUGAGGCCAGAGUACCACAAAAAAUGGCCAUGGGGUUAAUCCCUGUUUAAAAAAAAUCAAAAACUUAUAAAAGACGAGAGUCCCUUGACCCCCCCUUAGGCUGUUGGUAGCACAACAGAGGAUUGAGCAUCA
B4: chr8:90938390:90938391:+_ENSG00000164823_ENST00000451899|hu_hu|FALSE|FALSE (ssRNA)
RNA: GGGAGUUCUACAGUCCGACGAUCAAGAAUAUGAAGUACCUGUCAAGGUUUCAACGAUAAAAAUAUUUUUUAAAAGACCCUAUUUGGUAAUAAAUUAGAUUUAUACAAUUGAUAAUUUCAAAAUAAAUAAAAUCUGAGUUGUAACAACAGAGGAUUGAGCAUCA
B5: 2747543_2750058_4223_CDS_ENSG00000101596_ENST00000320876|human|control|control (ssRNA)
RNA: GGGAGUUCUACAGUCCGACGAUCUUGGUUUGAAGGCAUGAGCUUUAAAUUGCUAGCUUUUGUAAGACUUAUUUUAACAUGUUGUACCGGUGCUGGAUUAUCCCACUGAUCACAAAGUUGAACAAUAAUAGGGUUCUGUAAAUCCAACAGAGGAUUGAGCAUCA
B6: chr2:125083379:125083380:+_ENSMUSG00000027203_ENSMUST00000082122|mus_mus|motif|central (ssRNA)
RNA: B2 RNA with U80G, A81G
B7: chr13:107772667:107772668:-_ENSMUSG00000021693_ENSMUST00000022204|mus_hu|motif|central (ssRNA)
RNA: GGGAGUUCUACAGUCCGACGAUCCAUUUCAUUAGGAGCUGAGUCAUCAAAGGCAUAAUCAAAACGAAAUGUUUGGUUUUCGGGGUACCUUGUUAAAUCUACUUUUUGUUUUGGUUCAUGUACCAUCACAACAUCUUUACUAGGCAACAGAGGAUUGAGCAUCA
B8: chr2:44571030:44571031:-_ENSG00000138078_ENST00000409411|hu_hu|FALSE|FALSE (ssRNA)
RNA: GGGAGUUCUACAGUCCGACGAUCUCUUAUCUUGGCAGCCACAUAUUUUUCAUCUGGAGCAACUCUGAUACAAUCAAUGAAGGGCUGGUCUAACUUAAGUUCCUCCAAAUUGAAUAAAACUUCAUAAUUAUCAUUGUCUGCUUCCAACAGAGGAUUGAGCAUCA
B9: chrX:101157612:101157613:-_ENSMUSG00000056537_ENSMUST00000070705|mus_mus|motif|central (ssRNA)
RNA: GGGAGUUCUACAGUCCGACGAUCAAAUUAUCAGUAACAGGUUAGCAAUUCAUCUGGUACCGAAAUCAAAUGUUUAAGUCCGGAAAUGUUGUUUUUAAAAUAUUCUUUCCAUCCUGAAAGAGAAACUAGAGAAAAGGCAUGAUACAACAGAGGAUUGAGCAUCA
B10: chr8:90938390:90938391:+_ENSG00000164823_ENST00000451899|hu_hu|motif|central (ssRNA)
RNA: B4 RNA with U80G, A81G
B11: 5810229_5811228_1359_CDS_ENSG00000099219_ENST00000339450|human|control|control (ssRNA)
RNA: GGGAGUUCUACAGUCCGACGAUCAGUCUUAUGUUUGGGCUGCAAAAAUUUUUUGCCCAGGUACAAAACAACACCCAUUACCACCAUGUAGUUUAUGAUUGAGCCAAUACGAGAGGGGUAGGCAAUGACAAACAGGCCCAGCACCAACAGAGGAUUGAGCAUCA
B12: chr9:127920631:127920632:-_ENSG00000119414_ENST00000456642|hu_mus|motif|central (ssRNA)
RNA: GGGAGUUCUACAGUCCGACGAUCAAUACGGUCAGGCCACUUAGCCUUUAGUGCAAGAAGAUAAGUGAAGGUCUCCAAACGGUAGUAACCUCUGUCUACAAAAUCACCCAUAAAUAUGUAGUUUGUGUCAGGAACCUGACCUCCCAACAGAGGAUUGAGCAUCA
B13: chr7:140404665:140404666:+_ENSG00000090266_ENST00000247866|hu_hu|hu_hu_hu_mus_False|1_1 (ssRNA)
RNA: GGGAGUUCUACAGUCCGACGAUCUGCUCCUACUCGUCCAGAGAGUUUACAGUGUCAGUCCUCGUCAUCAGGAGGGAUUCCCAGUUCUUCAUCUGUCCACUGUGAAGGAUCUGGAUAUGAAAAGUGACCCAGCACAGCUUCUGACAACAGAGGAUUGAGCAUCA
B14: chr7:109302599:109302600:-_ENSMUSG00000063550_ENSMUST00000070165|mus_mus|FALSE|FALSE (ssRNA)
RNA: GGGAGUUCUACAGUCCGACGAUCAGAGUCAUCUUCUCCAUCCUGCUGAUUGUUCUCAUCAACAGGUUUGCUCAGGAAGCUAAAUCUUUCUCCAUUUUCUGGAUACUCAGAGGGUGAAGCUAGAUCUUCUGAAUCAUGAUUAACCAACAGAGGAUUGAGCAUCA

What follows are binders tested against T1, UNK ZnF1-3 (human, UniProt Q9C0B0 31-174) (assay: nsRBNS (natural sequence RNA bind-n-seq); RBNS binding buffer (assumed for nsRBNS): 25 mM Tris pH 7.5, 150 mM KCl, 3 mM MgCl2, 0.01% Triton X-100, 500 ug/ml BSA, 20 U/ml SUPERase-In, 4 C; UNK is unkempt and MSI1 is Musashi-1; names of the RNAs are library labels; protein concentration not given here; high values mean tight binding).
T1 sequence: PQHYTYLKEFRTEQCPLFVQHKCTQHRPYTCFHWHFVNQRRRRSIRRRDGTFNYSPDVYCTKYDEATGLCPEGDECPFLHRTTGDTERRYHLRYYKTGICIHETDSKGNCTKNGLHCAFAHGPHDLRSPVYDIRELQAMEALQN

Row | Binder | binding signal [enrichment R]
1 | B1 | 0.618
2 | B2 | 4.2
3 | B3 | 4.16
4 | B4 | 2.3
5 | B5 | 1.18
6 | B6 | 4.51
7 | B7 | 1.02
8 | B8 | 1
9 | B9 | 1.32
10 | B10 | 6.04
11 | B11 | 1.77
12 | B12 | 0.995
13 | B13 | 1.35
14 | B14 | 0.565

From publication PMC12136788
